The whole screen tested about 52,000 compounds, of which about 1,700 (3.3%) were called active. The sample as a whole holds a higher share of actives than the screen did. Values without a mark were called inactive. Rule as the data show it: active = survival mostly below about 52% (no sharp cut-off); inactive = mostly above about 56%.

In the experiment the test system is Wild type. Nature of the experiment: S. aureus survival, RN4220 and DeltatarO strains – OD600, teichoic acid synthesis inhibitors, primary screen (AID 463173). The conditions noted are these: S. aureus RN4220 wild type/DeltatarO growth, OD600, 18 h, stronger effect = lower value, screened at 18.75 µg/mL (by protocol).
As to `Cc1ccc(CNC(=O)CCCCCn2c(=O)[nH]c3ccccc3c2=O)cc1`, the survival is 146%.

As for `Cc1ccc(C(=O)c2oc3ccccc3c2NC(=O)Cc2ccccc2)cc1`, the survival was 53%.

As to `Cc1ccc(CNC(=O)CCCCCn2c(=O)c3sccc3n(CC(=O)N(C)c3ccccc3)c2=O)cc1`, the survival is 83%.

Take `COc1ccccc1N(C)C(=O)Cn1c(=O)oc2cc(S(=O)(=O)N3CCCC3)ccc21`: the survival was 127%.

As for `CCOC(=O)c1ccccc1NC(=O)CSc1nc(=O)[nH]c2c1CCC2`, the survival is 77%.

Regarding `COc1ccc(NC(=O)C2=C(C)Nc3ncnn3C2c2ccc[nH]2)cc1` (stereo not drawn), the survival is 83%.

For the compound `CCOC(=O)c1cnc2c(OC)cccc2c1N1CCN(c2ccccc2F)CC1`, the survival is -14% (active).

Regarding `Cc1cc(C)nc(N2CCC(C(=O)Nc3nnc(C(C)C)s3)CC2)n1`, the survival is 107%.

Take `Cc1ccc(Cn2c(CNC(=O)CCc3ccccc3)nc3cccnc32)cc1`: the survival is 99%.

Take `CC(C)(C)C(=O)N1CCCC(c2nc3c(nnn3Cc3ccc(C(C)(C)C)cc3)c(=O)[nH]2)C1` (stereo not drawn): the survival is 50% (active).

Turning to `COc1ccc2c(c1)c1c(c(=O)n(Cc3ccccc3)c(=O)n1CC(=O)Nc1c(C)cccc1C)n2C`, the survival is 81%.

Regarding `CCc1ccccc1NC(=O)CN(c1cccc(C)c1C)S(C)(=O)=O`, the survival was 72%.

With `COc1ccc(N2CCN(C(=O)c3cc4c(s3)-c3ccccc3OC4)CC2)cc1`, the survival is 116%.

On to `COc1ccc(CNC(=O)c2cc3oc4ccccc4c3n2C)cc1OC`, for which the survival was 64%.

Turning to `COc1ccc(C(CC(=O)Nc2ccc(C(C)=O)cc2)N2Cc3ccccc3C2=O)cc1` (stereo not drawn), the survival was 88%.

For the compound `O=C(NCCc1ccc(Cl)cc1)c1nc(-c2cccc(F)c2)n2c1CCCCC2`, the survival was 140%.

Regarding `O=C(CCn1cnc2onc(-c3ccc(F)cc3)c2c1=O)N1CCN(c2ccccc2F)CC1`, the survival is -6% (active).

Consider `Cc1ccc(O)c(CNc2cccc3cccnc23)c1`, for which the survival is 107%.

As to `O=C(Nc1ccc2oc(-c3ccc4ccccc4c3)nc2c1)c1cc(Br)ccc1Cl`, the survival is 96%.

In the case of `COc1ccc(Nc2ncnc3c2nc2n3CCCC2)cc1Cl`, the survival is 59%.

With `CCOc1ccc(C(=O)N2CCCCC2CCN2CCOCC2)cc1` (stereo not drawn), the survival was 88%.

Consider `N#Cc1c(NC(=O)c2cc3nc(-c4ccc(Br)cc4)cc(C(F)(F)F)n3n2)sc2c1CCCC2`, for which the survival was 0% (active).

Turning to `Cn1c(=O)c(=O)n(C)c2cc(NS(=O)(=O)c3ccc(Br)cc3)c(Cl)cc21`, the survival is 65%.

For the compound `CCN1CCN(CCCNC(=O)c2ccc3c(c2)sc2nc(-c4ccc(C)cc4)cn23)CC1`, the survival is 29%.

In the case of `CCCCc1nn2c(=O)cc(COC(=O)c3cccc(NC(=O)c4cccc(Cl)c4)c3)nc2s1`, the survival is 85%.

Turning to `O=C(NCCc1csc2nc(-c3ccccc3F)nn12)C(=O)Nc1cc(F)ccc1F`, the survival is 63%.

For the compound `Cc1ccc(CNC(=O)c2cc3c(s2)-c2ccccc2SC3)cc1`, the survival was 120%.

Turning to `COc1ccc(CNC(=O)C(C(C)C)N2Cc3ccccc3C2=O)cc1` (stereo not drawn), the survival is -6% (active).

For `CSc1oc(-c2ccc(F)cc2)nc1S(=O)(=O)c1ccc(Br)cc1`, the survival is 54%.

In the case of `COc1ccccc1NC(=O)CCn1cnc2ccccc2c1=O`, the survival was 76%.

For the compound `Cc1ccc(OC(=O)c2cc(-c3ccccc3)nc3ccc(C)cc23)cc1`, the survival is 61%.

Take `COc1ccc(N2CCN(C(=O)CN(c3cccc(C(F)(F)F)c3)S(C)(=O)=O)CC2)cc1`: the survival was 110%.

Turning to `Cc1oc(-c2ccc(C(=O)NCc3ccccc3)cc2)nc1CN1CCc2ccccc21`, the survival is 80%.

In the case of `COc1ccc(-n2ccnc(NCc3ccccc3Cl)c2=O)cc1OC`, the survival was 71%.

`COC(=O)c1ccccc1NC(=O)c1ccc(COc2cc(C)cc(C)c2)o1`: the survival was 59%.

For `Cc1ccc2c(c1)cc1c(=O)n(Cc3ccc(Cl)cc3)nc(C)n12`, the survival is 97%.

Turning to `O=C(CCS(=O)(=O)c1ccccc1)N(Cc1cccnc1)c1nc2ccc(F)cc2s1`, the survival is 124%.

In the case of `CNC(=O)C1CCC(Cn2c(=O)c3sccc3n(CC(=O)NCc3ccc(C)cc3)c2=O)CC1` (stereo not drawn), the survival is 73%.

With `CC1CCN(C(=O)Cn2cc(SCC(=O)Nc3ccccc3C(F)(F)F)c3ccccc32)CC1`, the survival was 105%.

Consider `COc1ccc(-c2cc(C(=O)Oc3cccc(C)c3)c3cc(C)ccc3n2)cc1`, for which the survival was 19%.

As for `Cc1cc2n(n1)C(c1ccccc1)Nc1ccccc1-2` (stereo not drawn), the survival is 123%.

Turning to `CCCOc1ccc(CNC(=O)C2CCN(c3nc4ccccc4nc3C(F)(F)F)CC2)cc1`, the survival is 59%.

Regarding `CCc1c(CN2CCN(c3cccc(C)c3)C(C)C2)csc1C` (stereo not drawn), the survival was 94%.

As to `COc1ccc(-c2csc(=Nc3ccccc3)n2CCO)cc1F`, the survival is 63%.

For the compound `Cc1ccccc1NC(=O)c1ccc(NC(=O)N2CCSc3ncccc32)cc1`, the survival is -4% (active).

As for `CCCCN(C)C(=O)c1ccc2c(=O)n3nc(Nc4cc(C)ccc4C)sc3nc2c1`, the survival was 140%.

For `O=C(Nc1nnc(S(=O)(=O)N2CCc3ccccc32)s1)c1cccc(Cl)c1`, the survival is 12% (active).

For `CCOCCn1ccc2c(OCC(=O)Nc3ccc(C(N)=O)cc3)cccc2c1=O`, the survival is 32%.

For `COc1ccc(NC(=O)NC2COc3ccccc3C2)cc1Cl` (stereo not drawn), the survival was 65%.

As to `CCc1cccc(NC(=O)Cn2c(C(=O)OC)cc3occc32)c1`, the survival is 83%.

On to `CCN(CC)CCn1c(-c2ccccc2)csc1=Nc1ccccc1`, for which the survival was 45%.

As for `O=c1c2cc3c(cc2n(Cc2ccccc2)c(=O)n1Cc1nc(-c2ccccc2)no1)OCO3`, the survival is 112%.

With `CC1CC(C)CN(C(=O)c2ccc(Cl)cc2)C1` (stereo not drawn), the survival was 117%.

`Cc1ccc(-c2nnc(SCC(=O)c3ccc(Cl)cc3)n2-c2ccccc2)cc1`: the survival is 94%.

Take `COCCNC(=O)Nc1ccc2c(c1)nc(C)n2C`: the survival is 87%.

Take `COc1ccc(NS(=O)(=O)c2ccc3[nH]c4c(c3c2)CCCCCC4)cc1`: the survival was -4% (active).

On to `COc1ccc(-c2cc(C(F)(F)F)nc(SCC(=O)NCCc3ccccc3)n2)cc1OC`, for which the survival is 81%.

For the compound `CC(C)Cn1c(/C=C/c2ccc(F)cc2)nc2ccccc21`, the survival was -12% (active).

As to `CC(C)NC(=O)/C=C/c1ccc2c(c1)OCO2`, the survival was 110%.

Turning to `Cc1cc(C)cc(Nc2cc(C)nc3nc(-c4ccco4)nn23)c1`, the survival was 78%.

Turning to `Cc1cccc(C)c1Nc1c(-c2ccccc2Cl)nc2cnccn12`, the survival is 123%.

As for `CC1CCN(S(=O)(=O)c2ccc(S(=O)(=O)N3CCCN(Cc4ccccc4)C3)cc2)CC1`, the survival was 107%.

As to `Cc1nn(-c2ccccc2)c(OC(=O)C(C)(C)C)c1Sc1ccccc1`, the survival was 51%.

Turning to `Cc1ccc(Nc2nc3ccccc3c3nncn23)c(Cl)c1`, the survival is 132%.

For the compound `CCCCc1nc2ccccc2c(C(=O)O)c1C`, the survival is 106%.

For the compound `O=C(Cn1c(=O)oc2cc(S(=O)(=O)N3CCCC3)ccc21)NCc1ccc(Cl)cc1`, the survival is 138%.

For the compound `COc1ccc(CNC(=O)CSc2n[nH]c(-c3ccc(OC)cc3)n2)cc1`, the survival was -6% (active).

`COc1cc(Cl)c(C)cc1NC(c1ccccc1)c1nnc(-c2ccccc2Cl)o1` (stereo not drawn): the survival is 75%.

For `Cc1ccc(CNS(=O)(=O)c2ccc3c(c2)CC(C)N3C(=O)C2CCC2)cc1` (stereo not drawn), the survival was 97%.

Take `CC(C)OC(=O)Cn1c(C2CC2)nc2ccccc2c1=O`: the survival was 115%.

For `COc1ccccc1Cc1nc2ccccc2nc1SCC(=O)Nc1cc(Cl)ccc1OC`, the survival was 89%.

With `COc1ccc(-n2c(SCC(=O)Nc3ccc4c(c3)OCO4)nc3c([nH]c4ccccc43)c2=O)cc1`, the survival was 81%.

On to `O=C(NCCO)c1ccc2[nH]c3c(c2c1)CCCC3`, for which the survival is 102%.

With `Cc1c(Cl)cccc1NC(=O)Nc1ccc2snnc2c1`, the survival was 24% (active).

For the compound `CCOC(=O)c1scc(-c2ccc(C)cc2)c1S(=O)(=O)Nc1cc(Cl)ccc1OC`, the survival was -6% (active).

With `COc1cccc(-n2c(=O)c3c4c(sc3n(Cc3ccccc3C#N)c2=O)CCCC4)c1`, the survival was 80%.

`Cc1ccc(-n2ncc(C(=O)NCc3ccc4c(c3)OCO4)c2C2CCN(C(=O)OC(C)(C)C)CC2)cc1C`: the survival is 82%.

Consider `CC(C)CSc1oc(-c2ccco2)nc1S(=O)(=O)c1ccc(Br)cc1`, for which the survival is 27% (active).

`COc1ccc2sc(N(Cc3cccnc3)C(=O)c3ccco3)nc2c1`: the survival is -4% (active).

In the case of `CCn1cnc2cc(NCc3ccc(N(C)C)cc3)ccc21`, the survival is 94%.

On to `O=C(NC1CCCCC1)C(c1ccco1)N(C(=O)C1COc2ccccc2O1)c1cccc(F)c1` (stereo not drawn), for which the survival is 132%.

On to `CCN(c1ccc(OC)cc1)S(=O)(=O)c1ccc2[nH]c(=O)ccc2c1`, for which the survival was 72%.

With `COc1cc(C2c3c(-c4c(C)cc(C)cc4O)n[nH]c3C(=O)N2Cc2ccco2)cc(OC)c1OC` (stereo not drawn), the survival was 98%.

On to `O=C(Nc1ccc(F)cc1)c1oc2ccccc2c1NC(=O)C1CCCCC1`, for which the survival is 14%.

For the compound `COc1ccc(CCN2CC(C(=O)NCCc3ccc(C)cc3)CC2=O)cc1OC` (stereo not drawn), the survival was 60%.

Take `Cc1ccc(N2CCN(S(=O)(=O)c3nnc(NC(=O)c4ccc(C(C)C)cc4)s3)CC2)cc1`: the survival is 82%.

Take `CCOC(=O)c1cnc2ccc(OCC)cc2c1NCCc1ccc(OC)c(OC)c1`: the survival is 133%.

For the compound `O=C(CCSCc1ccccc1Cl)NCc1ccc(F)cc1Cl`, the survival is 0% (active).

With `COc1ccc(CC(=O)NCCc2csc(-c3ccc(C(F)(F)F)cc3)n2)cc1`, the survival was -6% (active).

As to `O=[N+]([O-])c1cc(-c2nc(-c3ccccc3)no2)ccc1NCC1CCCO1` (stereo not drawn), the survival was 86%.

For the compound `Nc1nonc1-c1nc2ccccc2n1Cc1ccc(Br)cc1`, the survival is 93%.

As for `Cc1ccc(C(=O)Nc2sc3c(c2C(=O)NCc2ccco2)CCC(C(C)(C)C)C3)cc1` (stereo not drawn), the survival is 70%.

As to `COc1ccc(C2C(=O)N(C3CCCCC3)CC(=O)N2CCc2ccc(C)cc2)cc1OC` (stereo not drawn), the survival was 82%.

Turning to `Cc1ccc(NC(=O)C2CCN(C(=O)c3cnn(-c4ccccc4)c3-n3cccc3)CC2)cc1C`, the survival was 84%.

As for `Cc1ccc(F)cc1NC(=O)CCc1c(C)nn(-c2ccc(N3CCOCC3)nn2)c1C`, the survival was 113%.

`CCCCN(CC)CCCNC(=O)c1cc2c(=O)oc3ccc(C)cc3c2s1`: the survival is 97%.

On to `Cc1nc2c(C(=O)NCCc3ccccc3)c[nH]n2c(=O)c1Cc1ccccc1F`, for which the survival is -15% (active).

Take `CCCCCn1c(=O)[nH]c2cc(C(=O)NCc3ccccc3)ccc2c1=O`: the survival is 83%.

Values taken from PubChem BioAssay AID463173 (ICCB-Longwood Screening Facility, Harvard Medical School, 2010).
